High-throughput results deposited in PubChem BioAssay by several laboratories.
Sampled rows, rich in hits. Any-hit rate of the full collection: about 0.2%.
Bim-Bcl-W – inhibitors of Bim-Bcl-W interaction, human; Q92843; bead-based flow cytometry, Bim peptide-Bcl-W binding; inhibition, % at 10 µM; 190,000 tested, 0.02% active;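 further: 0% = bound tracer without compound and 100% = peptide blocker; higher means less fluorescent Bim peptide bound to Bcl-W beads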
Pf gametocyte – P. falciparum stage V gametocyte viability inhibition. P. falciparum stage V gametocytes, ATP luminescence, 24 h. inhibition, % at 10.9 µM. 150,000 tested, 0.065% active. AID 743093;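 active means inhibition above the mean plus 3 SD of compounds within the control limits, set per campaign, cut at about 38% in these data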;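 further: 0% = DMSO wells and 100% = medium only without gametocytes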
Bcl-B Bim block – human Bim-Bcl-B interaction inhibition; bead-based flow cytometry, Bim peptide-Bcl-B binding; Q9HD36; inhibition, % at 10 µM; 190,000 tested, 0.073% active;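 further: 0% = tracer peptide without compound and 100% = reference inhibitor peptide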
Bim-Bcl-2 – human Bim-Bcl-2 interaction inhibition. inhibition, % at 10 µM. Bead-based flow cytometry, Bim peptide-Bcl-2 binding. 190,000 tested, 0.06% active. P10415; in the data active means inhibition above about 40%;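 further: 0% = no compound wells with probe peptide and 100% = reference peptide inhibitor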
Target sequence (P10415 whole entry, looked up): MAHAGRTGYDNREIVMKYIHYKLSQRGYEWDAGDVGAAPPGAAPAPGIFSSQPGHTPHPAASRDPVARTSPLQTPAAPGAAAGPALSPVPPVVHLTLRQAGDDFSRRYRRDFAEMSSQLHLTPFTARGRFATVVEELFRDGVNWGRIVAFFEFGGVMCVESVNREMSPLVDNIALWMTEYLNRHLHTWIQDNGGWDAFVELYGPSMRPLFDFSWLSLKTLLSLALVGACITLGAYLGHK
Bim-Bcl-XL – disrupts Bim peptide binding to human Bcl-XL; AID 1007; bead flow cytometry, fluorescence; inhibition, % at 10 µM; 190,000 tested, 0.04% active
Target sequence (Q07817 whole entry, looked up): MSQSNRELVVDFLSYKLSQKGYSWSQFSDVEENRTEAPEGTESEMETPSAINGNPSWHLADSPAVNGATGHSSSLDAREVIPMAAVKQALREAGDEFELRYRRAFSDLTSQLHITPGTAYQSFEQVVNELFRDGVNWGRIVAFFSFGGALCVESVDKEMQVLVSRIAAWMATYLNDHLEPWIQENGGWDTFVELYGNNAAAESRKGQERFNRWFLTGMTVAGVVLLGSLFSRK
Bfl-1 Bim block – inhibitors of Bim-Bfl-1 interaction, human; 190,000 tested, 0.12% active; AID 1008; Q16548; inhibition, % at 10 µM; Bead-based flow cytometry, Bim-Bfl-1 binding inhibition;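 further: 0% = wells without compound plus tracer and 100% = blocker peptide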
The depositor's hits bear a star. Unless noted, no stated cut-off is given here; in the data, active means inhibition above about 40%.

For COc1ccc(/C(O)=C2/C(=O)C(=O)N(CCN3CCNCC3)C2c2cccc([N+](=O)[O-])c2)cc1 (stereo not given) the results were Pf gametocyte -3.
Cc1ccc(NC(=S)N2CCn3cccc3C2c2cccnc2)cc1 (stereo not given) was read as Bim-Bcl-W -1, Bcl-B Bim block 18, Bim-Bcl-2 -1, Bim-Bcl-XL -4 and Bfl-1 Bim block -1.
For O=C(NCc1c(Cl)cccc1Oc1ccccc1)c1ccccc1 the results were Pf gametocyte -14.
`Oc1ccc(C2=Nn3c(nnc3-c3ccco3)SC2)cc1O` gave Bim-Bcl-W 35, Bcl-B Bim block 36, Bim-Bcl-2 17, Bim-Bcl-XL 55* and Bfl-1 Bim block 15.
`COc1ccc(N2C(=O)c3ccccc3C2=O)cc1` gave Bim-Bcl-W -4, Pf gametocyte -7, Bcl-B Bim block -5, Bim-Bcl-2 -2, Bim-Bcl-XL -4 and Bfl-1 Bim block -6.
For C/C(=N/NC(=O)c1cccs1)c1c(C)[nH]n(-c2nc3ccccc3s2)c1=O the results were Bim-Bcl-W 7, Pf gametocyte 56*, Bcl-B Bim block 15, Bim-Bcl-2 0, Bim-Bcl-XL 8 and Bfl-1 Bim block -1.
Screening O=[N+]([O-])c1ccc(-c2cnc(SCc3ccccc3Cl)[nH]2)cc1 returned Bim-Bcl-W 12, Bcl-B Bim block 81*, Bim-Bcl-2 80*, Bim-Bcl-XL 14 and Bfl-1 Bim block 59*.
Cc1ccc(-c2cc(-c3ccccc3)c(C#N)c(N)n2)o1 was read as Bim-Bcl-W 6, Bcl-B Bim block 2, Bim-Bcl-2 4, Bim-Bcl-XL 0 and Bfl-1 Bim block 42*.
For O=[N+]([O-])c1ccc2c(c1)N([O-])C1(CCCCC1)[N+]2=O the results were Pf gametocyte -14.
`Cc1cc(=O)oc2cc3oc(=O)cc(C)c3cc12` gave Pf gametocyte 7.
CC[C@@H]1[C@H]2CCCC(=O)N3CC[C@@H](C[C@@H]1OC(=O)Nc1ccccc1)[C@@H]23 was read as Pf gametocyte 11.
CN(C)/C=C/C(=O)c1ccc(C(F)(F)F)cc1F was read as Bim-Bcl-W 23, Pf gametocyte -17, Bcl-B Bim block 89*, Bim-Bcl-2 74*, Bim-Bcl-XL 94* and Bfl-1 Bim block 22.
`CCC(=O)N(CC)C1=C(O)c2ccccc2C(=O)C1=O` gave Bim-Bcl-W 10, Bcl-B Bim block 11, Bim-Bcl-2 7, Bim-Bcl-XL 5 and Bfl-1 Bim block 52*.
Screening Cc1[nH]nc(SCC(=O)NCc2ccc(F)cc2)c1[N+](=O)[O-] returned Bim-Bcl-W 30, Pf gametocyte -3, Bcl-B Bim block 24, Bim-Bcl-2 30, Bim-Bcl-XL 42* and Bfl-1 Bim block 36.
`Cc1nc2ccc(NC(=O)c3cc([N+](=O)[O-])cc([N+](=O)[O-])c3Cl)cc2s1` gave Bim-Bcl-W 6, Bcl-B Bim block 2, Bim-Bcl-2 13, Bim-Bcl-XL 1 and Bfl-1 Bim block 52*.
For Cc1nnc(Sc2cc(NCCCO)c([N+](=O)[O-])c3nonc23)s1 the results were Bim-Bcl-W 5, Pf gametocyte -1, Bcl-B Bim block 5, Bim-Bcl-2 6, Bim-Bcl-XL 1 and Bfl-1 Bim block 29.
CC(=O)NC(=O)Nc1sc(=S)n(C)c1C was read as Bim-Bcl-W 37, Pf gametocyte -10, Bcl-B Bim block 33, Bim-Bcl-2 34, Bim-Bcl-XL 49* and Bfl-1 Bim block 56*.
For CCOc1ccc(/C=C/C(=O)c2cc(Br)ccc(=O)c2O)cc1 the results were Bim-Bcl-W 21, Pf gametocyte 0, Bcl-B Bim block -13, Bim-Bcl-2 28, Bim-Bcl-XL 21 and Bfl-1 Bim block 42*.
Screening Cc1ccc2c(c1)sc1nc(=O)ccn12 returned Pf gametocyte 3.
For COc1cccc2sc(Nc3nc(-c4ccncc4)cs3)nc12 the results were Bim-Bcl-W 1, Pf gametocyte 50*, Bcl-B Bim block 0, Bim-Bcl-2 -4, Bim-Bcl-XL 0 and Bfl-1 Bim block -6.
`N#Cc1cc(-c2ccccc2)nn1-c1ccccc1` gave Bim-Bcl-W 24, Bcl-B Bim block -9, Bim-Bcl-2 9, Bim-Bcl-XL 3 and Bfl-1 Bim block 57*.
`CCNCc1ccccc1OCc1ccccc1` gave Bim-Bcl-W -2, Pf gametocyte 9, Bcl-B Bim block -2, Bim-Bcl-2 0, Bim-Bcl-XL 1 and Bfl-1 Bim block -3.
`CC1C=CCC2C(=O)N(c3ccc(OC(=O)c4cccs4)cc3)C(=O)C12` (stereo not given) gave Bim-Bcl-W -6, Pf gametocyte 22, Bcl-B Bim block 70*, Bim-Bcl-2 79*, Bim-Bcl-XL 3 and Bfl-1 Bim block 55*.
Screening O=C1Nc2ccc([N+](=O)[O-])cc2OC1CCN1CCN(Cc2ccc3c(c2)OCO3)CC1 (stereo not given) returned Bim-Bcl-W -2, Pf gametocyte -7, Bcl-B Bim block 73*, Bim-Bcl-2 72*, Bim-Bcl-XL 0 and Bfl-1 Bim block 47*.
Screening S=c1[nH]cnc2scc(-c3ccc(Br)cc3)c12 returned Bim-Bcl-W -4, Pf gametocyte -9, Bcl-B Bim block -8, Bim-Bcl-2 -3, Bim-Bcl-XL -9 and Bfl-1 Bim block -6.
Screening Cn1c(CCNC(=O)C2CCCCC2)nc2cc(NC(=O)c3cccs3)ccc21 returned Bim-Bcl-W 8, Pf gametocyte 34, Bcl-B Bim block 86*, Bim-Bcl-2 91*, Bim-Bcl-XL 15 and Bfl-1 Bim block 59*.
`CC(=O)c1cn(CC(=O)Nc2ccccc2C(F)(F)F)c2ccccc12` gave Pf gametocyte 5.
CN(CCCOc1ccccc1F)Cc1ccccc1 was read as Pf gametocyte -15.
CCN=c1scc(C)n1/N=C/c1ccc(O)c(O)c1O was read as Bim-Bcl-W 21, Pf gametocyte 24, Bcl-B Bim block -2, Bim-Bcl-2 19, Bim-Bcl-XL 8 and Bfl-1 Bim block 51*.
For CCOC(=O)CSc1nc2cc3c(cc2cc1C)OCO3 the results were Bim-Bcl-W -2, Pf gametocyte 39*, Bcl-B Bim block -4, Bim-Bcl-2 0, Bim-Bcl-XL -4 and Bfl-1 Bim block -7.
Cc1ccc(S(=O)(=O)N(C)c2c(C)ccc(S(=O)(=O)N3CCN(C)CC3)c2C)cc1 was read as Bim-Bcl-W -4, Pf gametocyte -3, Bcl-B Bim block -4, Bim-Bcl-2 -1, Bim-Bcl-XL -5 and Bfl-1 Bim block 0.
